Data taken from the supplement of paper PMC6897291.
Counter-ions that a name gives are not always drawn.

Tests used:
[1] = tested on: U-2932; assay: growth inhibition by drug alone (1 - RLU/untreated control) (fraction); higher = stronger inhibition; settings: 177Lu-lilotomab satetraxetan 0 ug/ml
In short: (§1)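 RIVA or U-2932 cells were left untreated or pretreated for 18 h with a radiolabelled anti-CD37 antibody conjugate (~600 MBq/mg) at 0.5 µg/ml for RIVA or 1 µg/ml for U-2932. The cells were then washed and seeded at 3,000 cells/well on plates pre-printed with the Selleck Cambridge Cancer Compound library, dosed at 10/100 nM for RIVA and 10/1,000 nM for U-2932. From day 3, RealTime-Glo luminescence was read daily after 1 h at 37°C. Growth inhibition was taken as one minus RLU over the mean of the untreated no-drug wells, of which there were 48 per plate.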

[2] = tested on: RIVA; assay: as above; settings: 177Lu-lilotomab satetraxetan 0 ug/ml
In short: as §1

[3] = tested on: U-2932; assay: growth inhibition by drug plus 177Lu-lilotomab satetraxetan (1 - RLU/untreated control) (fraction); higher = stronger inhibition; settings: 177Lu-lilotomab satetraxetan 1 ug/ml
In short: as §1

[4] = tested on: RIVA; assay: as above; settings: 177Lu-lilotomab satetraxetan 0.5 ug/ml
In short: as §1

SMILES	growth inhibition by drug alone ([1]; 10 nM, time (day): 3)	growth inhibition by drug alone ([1]; 10 nM, time (day): 4)	growth inhibition by drug alone ([1]; 10 nM, time (day): 5)	growth inhibition by drug alone ([1]; 10 nM, time (day): 6)	growth inhibition by drug alone ([1]; 1000 nM, time (day): 3)	growth inhibition by drug alone ([1]; 1000 nM, time (day): 4)	growth inhibition by drug alone ([1]; 1000 nM, time (day): 5)	growth inhibition by drug alone ([1]; 1000 nM, time (day): 6)	growth inhibition by drug alone ([2]; 10 nM, time (day): 3)	growth inhibition by drug alone ([2]; 10 nM, time (day): 4)	growth inhibition by drug alone ([2]; 10 nM, time (day): 5)	growth inhibition by drug alone ([2]; 10 nM, time (day): 6)	growth inhibition by drug alone ([2]; 100 nM, time (day): 3)	growth inhibition by drug alone ([2]; 100 nM, time (day): 4)	growth inhibition by drug alone ([2]; 100 nM, time (day): 5)	growth inhibition by drug alone ([2]; 100 nM, time (day): 6)	growth inhibition by drug plus 177Lu-lilotomab satetraxetan ([3]; 10 nM, time (day): 3)	growth inhibition by drug plus 177Lu-lilotomab satetraxetan ([3]; 10 nM, time (day): 4)	growth inhibition by drug plus 177Lu-lilotomab satetraxetan ([3]; 10 nM, time (day): 5)	growth inhibition by drug plus 177Lu-lilotomab satetraxetan ([3]; 10 nM, time (day): 6)	growth inhibition by drug plus 177Lu-lilotomab satetraxetan ([3]; 1000 nM, time (day): 3)	growth inhibition by drug plus 177Lu-lilotomab satetraxetan ([3]; 1000 nM, time (day): 4)	growth inhibition by drug plus 177Lu-lilotomab satetraxetan ([3]; 1000 nM, time (day): 5)	growth inhibition by drug plus 177Lu-lilotomab satetraxetan ([3]; 1000 nM, time (day): 6)	growth inhibition by drug plus 177Lu-lilotomab satetraxetan ([4]; 10 nM, time (day): 3)	growth inhibition by drug plus 177Lu-lilotomab satetraxetan ([4]; 10 nM, time (day): 4)	growth inhibition by drug plus 177Lu-lilotomab satetraxetan ([4]; 10 nM, time (day): 5)	growth inhibition by drug plus 177Lu-lilotomab satetraxetan ([4]; 10 nM, time (day): 6)	growth inhibition by drug plus 177Lu-lilotomab satetraxetan ([4]; 100 nM, time (day): 3)	growth inhibition by drug plus 177Lu-lilotomab satetraxetan ([4]; 100 nM, time (day): 4)	growth inhibition by drug plus 177Lu-lilotomab satetraxetan ([4]; 100 nM, time (day): 5)	growth inhibition by drug plus 177Lu-lilotomab satetraxetan ([4]; 100 nM, time (day): 6)
O=C(Nc1cccnc1)N1CCC(Cc2cccc(Oc3ccc(C(F)(F)F)cn3)c2)CC1	0.144	0.101	-0.0107	-0.0195	0.779	0.796	0.833	0.872	0.473	0.369	0.37	0.34	-0.00381	0.0224	0.0325	-0.0255	0.152	0.18	0.262	0.319	0.299	0.291	0.395	0.544	–	–	–	–	–	–	–	–
CN1CCC(CNc2ccc3ncc(-c4cccc(OC(F)(F)F)c4)n3n2)CC1 [SGI-1776 free base]	–	–	–	–	–	–	–	–	-0.104	-0.155	-0.336	-0.875	-0.453	-0.367	-0.351	-0.438	-0.0394	0.0134	0.0445	0.0394	0.154	0.125	0.168	0.265	0.428	0.539	0.541	0.561	0.302	0.441	0.445	0.462
CCN(CC)CCCCNc1ncc2cc(-c3cc(OC)cc(OC)c3)c(NC(=O)NC(C)(C)C)nc2n1	-0.118	-0.118	-0.0732	-0.00128	-0.114	-0.0849	-0.071	0.0716	-0.21	-0.246	-0.227	-0.211	-0.356	-0.38	-0.379	-0.398	-0.0428	0.00417	0.0568	0.152	-0.156	-0.0951	-0.0251	0.158	–	–	–	–	–	–	–	–
O=C(c1ccc(OCCN2CCCCC2)cc1)c1c(-c2ccc(O)cc2)sc2cc(O)ccc12 [Evista (Raloxifene Hydrochloride)]	–	–	–	–	–	–	–	–	0.0573	-0.0405	-0.151	-0.472	-0.0542	-0.0819	-0.167	-0.432	-0.0103	0.0219	0.0239	0.0818	-0.103	0.0136	-0.0473	-0.104	0.368	0.48	0.511	0.525	0.425	0.482	0.477	0.447
O=C1c2ccccc2-c2nc3nonc3nc21	–	–	–	–	–	–	–	–	-0.0244	-0.0693	-0.283	-0.811	-0.571	-0.488	-0.554	-0.831	0.0325	0.0601	0.0603	0.0121	0.496	0.527	0.536	0.582	0.417	0.519	0.528	0.542	0.116	0.288	0.31	0.332
